Source: PubChem BioAssay (NCATS)
Where “and” joins values, the source holds several entries; their conditions need not be identical. Equal values may be shown once. Results filed as inconclusive are left out. Where a call stands in place of a potency, no number is given. Unmarked numbers belong to inactive results. Calls of active or inactive are those of the source. Unless noted, calls come from the whole dose curve.

Tests used:
[1] = target: Androgen receptor (Homo sapiens) (UniProt P10275); assay: qHTS assay for small molecule agonists of androgen receptor signaling (AID 588515; active = well fitted curve in the direction sought with a large enough effect in the signal ratio, with a control signal flat; the % refers to the signal ratio); conditions: AR-UAS-bla HEK293, beta-lactamase ratio, agonist 16 h; activation: hits give high values
Summary of the method: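 Stimulation of an AR-responsive β-lactamase reporter in GripTite HEK293 cells was measured after 16 h compound exposure at 37 °C, via CCF4 fluorescence after 2 h RT. EC50 from Hill fits, normalized to R1881 at 30 nM.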

[2] = target: Androgen receptor (Homo sapiens) (UniProt P10275); assay: qHTS assay for small molecule antagonists of androgen receptor signaling (AID 588516; active = well fitted curve in the direction sought with a large enough effect in the signal ratio, with a control signal flat, not every such curve was filed as active; the % refers to the signal ratio)
Summary of the method: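 AR-UAS-bla-GripTite HEK 293 cells (2000/well, 5 h at 37 C) received compound titrations, then R1881 at 10 nM final; after 16 h at 37 C, CCF4 dye 2 h RT, beta-lactamase fluorescence read; IC50 from Hill fits.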

[3] = target: Peroxisome proliferator-activated receptor delta (Homo sapiens) (UniProt Q03181); assay: qHTS assay for small molecule antagonists of peroxisome proliferator-activated receptor delta signaling (AID 588535; active = well fitted inhibition curve with a large enough effect in the signal ratio, with a control signal flat, not every such curve was filed as active; the % refers to the signal ratio)
Summary of the method: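 Compounds tested in titration on PPAR-delta-UAS-bla HEK293T cells grown in charcoal/dextran-stripped serum (2%); beta-lactamase activity read via CCF4 emission at 460 and 530 nm.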

[4] = target: Peroxisome proliferator-activated receptor gamma (Homo sapiens) (UniProt P37231); assay: qHTS assay for small molecule antagonists of peroxisome proliferator-activated receptor gamma signaling (AID 588537; active = well fitted inhibition curve with a large enough effect in the signal ratio, with a control signal flat, not every such curve was filed as active; the % refers to the signal ratio;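 note: reporter cells co-stimulated with 50 nM rosiglitazone agonist during compound treatment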)
Summary of the method: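 HEK293 cells, PPAR-gamma-UAS-bla, 3000/well. Pre-incubation 6-6.5 h, 37 C. Compound titration with rosiglitazone 50 nM final, 16 h. CCF4 dye, 2 h RT, dual-emission fluorescence.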

[5] = target: Vitamin D3 receptor (Homo sapiens) (UniProt P11473); assay: qHTS assay for small molecule antagonists of vitamin D receptor signaling (AID 588541); note: potency is the fitted concentration of half-maximal effect
Summary of the method: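 VDR-UAS-bla HEK293T cells (2000/well, 2% charcoal-stripped FBS) were treated with titrated compounds plus 1-alpha,25-dihydroxyvitamin D3 (50 nM or 3 nM final) for 16 h at 37 C. CCF4 beta-lactamase fluorescence was read; Hill fits gave IC50.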

[6] = qHTS assay for small molecule activators of the p53 signaling pathway (AID 651743; active = well fitted activation curve with a large enough effect in the signal ratio, not every such curve was filed as active; the % refers to the signal ratio; note: series mostly up to about 92 µM); conditions: HCT-116 p53RE-bla, beta-lactamase FRET ratio, 16 h; activation: hits give high values
Summary of the method: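 Here HCT-116 cells with an integrated p53-responsive beta-lactamase gene were incubated with compounds (16 hours, 37 C) after a 5-hour plating period; beta-lactamase activity was detected as fluorescence intensity via B/G FRET substrate.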

[7] = qHTS assay for small molecule activators of the nuclear factor-kappa B (NF-kB) signaling pathway (AID 651749; active = well fitted activation curve with a large enough effect in the signal ratio; the % refers to the signal ratio; note: series mostly up to about 77 µM); conditions: NF-kB-bla ME-180 cells, beta-lactamase FRET ratio, 16 h; activation: hits give high values
Summary of the method: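 Beta-lactamase reporter expression, controlled by NF-kB response elements in ME-180 cells, was quantified fluorometrically via FRET disruption; cells at 2,000/well had been incubated with 23 nL test compound for 16 hr.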

[8] = target: Bile acid receptor (Homo sapiens) (UniProt Q96RI1); assay: qHTS assay for small molecule antagonists of farnesoid X receptor signaling (AID 588526)
Summary of the method: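 Concentration-response titrations were fitted to the Hill equation for half-maximal inhibition and maximal response, with data normalised to 50 uM chenodeoxycholic acid and DMSO control wells. Cells: FXR-UAS-bla HEK293T, dialyzed FBS.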

[9] = qHTS assay for small molecule agonists of the antioxidant response element (ARE) signaling pathway (AID 651741; active = well fitted activation curve with a large enough effect in the signal ratio; the % refers to the signal ratio; note: potency is the fitted concentration of half-maximal effect)
Summary of the method: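 Beta-lactamase reporter expression driven by the antioxidant response element in HepG2 cells was detected by fluorescence with LiveBLAzer B/G FRET substrate (2 h, room temperature) following 16 h compound treatment at 37 C.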

[10] = target: Estrogen receptor (Homo sapiens) (UniProt P03372); assay: qHTS assay for small molecule antagonists of estrogen receptor alpha signaling (AID 588513; active = well fitted curve in the direction sought with a large enough effect in the signal ratio, with a control signal flat, not every such curve was filed as active; the % refers to the signal ratio; note: potency is the fitted concentration of half-maximal effect)
Summary of the method: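 ER-alpha-UAS-bla GripTite HEK 293 cells in medium with 2% charcoal/dextran-treated FBS were preincubated 4 h at 37 C, dosed with compound (1:2 titration), stimulated with 0.5nM 17-beta-estradiol for 18 h, then read by CCF4 beta-lactamase fluorescence.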

Estrogen receptor (Homo sapiens), sequence (P03372 whole entry, looked up): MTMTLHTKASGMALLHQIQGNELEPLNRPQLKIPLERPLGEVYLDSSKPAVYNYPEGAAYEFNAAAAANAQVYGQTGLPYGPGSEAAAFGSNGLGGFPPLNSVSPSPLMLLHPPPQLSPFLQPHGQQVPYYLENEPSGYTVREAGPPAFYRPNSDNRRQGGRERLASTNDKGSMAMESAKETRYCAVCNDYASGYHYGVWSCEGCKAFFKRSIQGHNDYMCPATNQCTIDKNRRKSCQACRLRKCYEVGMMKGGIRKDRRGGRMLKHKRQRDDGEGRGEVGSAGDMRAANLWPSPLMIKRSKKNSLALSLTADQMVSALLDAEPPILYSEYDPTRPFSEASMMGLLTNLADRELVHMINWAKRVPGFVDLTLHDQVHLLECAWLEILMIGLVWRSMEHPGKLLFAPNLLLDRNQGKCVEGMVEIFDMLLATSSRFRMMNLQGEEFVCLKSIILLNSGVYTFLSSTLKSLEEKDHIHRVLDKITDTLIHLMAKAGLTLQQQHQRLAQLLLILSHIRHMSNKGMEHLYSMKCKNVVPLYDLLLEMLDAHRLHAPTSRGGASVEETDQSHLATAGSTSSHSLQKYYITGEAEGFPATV
Peroxisome proliferator-activated receptor gamma (Homo sapiens), sequence (P37231 whole entry, looked up): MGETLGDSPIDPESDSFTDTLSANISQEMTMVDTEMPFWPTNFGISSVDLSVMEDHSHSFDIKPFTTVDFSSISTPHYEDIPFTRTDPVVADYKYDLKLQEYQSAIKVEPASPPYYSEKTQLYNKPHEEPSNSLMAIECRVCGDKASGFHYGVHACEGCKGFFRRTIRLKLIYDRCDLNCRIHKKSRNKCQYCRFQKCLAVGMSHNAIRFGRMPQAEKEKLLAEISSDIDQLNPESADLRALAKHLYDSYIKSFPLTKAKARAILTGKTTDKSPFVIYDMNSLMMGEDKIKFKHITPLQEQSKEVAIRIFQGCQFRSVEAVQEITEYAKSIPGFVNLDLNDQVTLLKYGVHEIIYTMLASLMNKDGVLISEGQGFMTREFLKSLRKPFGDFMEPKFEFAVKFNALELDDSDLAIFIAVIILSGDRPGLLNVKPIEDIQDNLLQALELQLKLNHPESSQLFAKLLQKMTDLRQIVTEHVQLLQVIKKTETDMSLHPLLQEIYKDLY
Androgen receptor (Homo sapiens), sequence (P10275 whole entry, looked up): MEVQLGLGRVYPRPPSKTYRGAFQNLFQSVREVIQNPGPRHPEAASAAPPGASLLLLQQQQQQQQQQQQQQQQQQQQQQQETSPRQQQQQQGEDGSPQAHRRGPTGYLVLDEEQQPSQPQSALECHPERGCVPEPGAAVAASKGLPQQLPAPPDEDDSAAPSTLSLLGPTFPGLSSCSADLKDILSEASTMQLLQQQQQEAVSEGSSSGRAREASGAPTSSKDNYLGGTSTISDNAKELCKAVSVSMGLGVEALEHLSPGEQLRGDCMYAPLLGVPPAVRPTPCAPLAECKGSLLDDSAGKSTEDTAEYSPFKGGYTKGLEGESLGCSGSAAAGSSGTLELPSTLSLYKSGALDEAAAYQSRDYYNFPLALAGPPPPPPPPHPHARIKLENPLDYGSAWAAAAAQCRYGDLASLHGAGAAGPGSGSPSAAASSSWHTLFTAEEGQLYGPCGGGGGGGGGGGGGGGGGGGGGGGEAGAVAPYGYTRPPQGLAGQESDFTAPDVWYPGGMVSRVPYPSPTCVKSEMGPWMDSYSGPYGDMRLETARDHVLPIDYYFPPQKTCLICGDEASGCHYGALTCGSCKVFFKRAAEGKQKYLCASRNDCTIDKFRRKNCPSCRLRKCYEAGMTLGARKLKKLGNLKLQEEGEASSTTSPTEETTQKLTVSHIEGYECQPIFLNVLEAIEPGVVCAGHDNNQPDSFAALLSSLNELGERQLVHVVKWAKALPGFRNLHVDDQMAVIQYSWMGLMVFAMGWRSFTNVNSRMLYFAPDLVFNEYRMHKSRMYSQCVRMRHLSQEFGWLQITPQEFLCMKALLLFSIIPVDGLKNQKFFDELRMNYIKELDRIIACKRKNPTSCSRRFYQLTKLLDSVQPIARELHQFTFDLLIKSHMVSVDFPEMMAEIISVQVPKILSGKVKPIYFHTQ
Peroxisome proliferator-activated receptor delta (Homo sapiens), sequence (Q03181 whole entry, looked up): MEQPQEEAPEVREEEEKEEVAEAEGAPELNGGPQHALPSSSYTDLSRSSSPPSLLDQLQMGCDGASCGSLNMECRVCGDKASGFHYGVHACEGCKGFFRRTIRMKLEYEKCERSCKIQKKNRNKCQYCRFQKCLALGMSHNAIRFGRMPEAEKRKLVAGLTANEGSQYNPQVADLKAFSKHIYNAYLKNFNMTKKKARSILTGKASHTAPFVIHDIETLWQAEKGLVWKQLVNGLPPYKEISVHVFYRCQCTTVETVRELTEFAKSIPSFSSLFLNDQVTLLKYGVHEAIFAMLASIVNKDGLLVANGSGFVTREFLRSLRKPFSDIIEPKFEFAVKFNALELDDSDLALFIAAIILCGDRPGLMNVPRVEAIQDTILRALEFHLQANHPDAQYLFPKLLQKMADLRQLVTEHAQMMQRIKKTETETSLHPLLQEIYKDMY
Bile acid receptor (Homo sapiens), sequence (Q96RI1 whole entry, looked up): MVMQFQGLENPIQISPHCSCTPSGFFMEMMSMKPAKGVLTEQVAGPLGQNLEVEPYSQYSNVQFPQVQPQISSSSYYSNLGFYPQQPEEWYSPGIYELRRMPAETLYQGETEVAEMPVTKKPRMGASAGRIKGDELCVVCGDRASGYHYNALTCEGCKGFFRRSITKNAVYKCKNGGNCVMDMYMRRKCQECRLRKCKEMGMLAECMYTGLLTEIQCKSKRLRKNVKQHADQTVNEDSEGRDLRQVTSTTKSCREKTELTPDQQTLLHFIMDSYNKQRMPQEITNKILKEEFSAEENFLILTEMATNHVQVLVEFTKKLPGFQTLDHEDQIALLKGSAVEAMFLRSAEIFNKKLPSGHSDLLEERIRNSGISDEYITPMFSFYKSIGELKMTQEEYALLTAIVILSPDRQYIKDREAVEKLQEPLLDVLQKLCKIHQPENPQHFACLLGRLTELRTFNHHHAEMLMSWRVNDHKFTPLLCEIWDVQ
Vitamin D3 receptor (Homo sapiens), sequence (P11473 whole entry, looked up): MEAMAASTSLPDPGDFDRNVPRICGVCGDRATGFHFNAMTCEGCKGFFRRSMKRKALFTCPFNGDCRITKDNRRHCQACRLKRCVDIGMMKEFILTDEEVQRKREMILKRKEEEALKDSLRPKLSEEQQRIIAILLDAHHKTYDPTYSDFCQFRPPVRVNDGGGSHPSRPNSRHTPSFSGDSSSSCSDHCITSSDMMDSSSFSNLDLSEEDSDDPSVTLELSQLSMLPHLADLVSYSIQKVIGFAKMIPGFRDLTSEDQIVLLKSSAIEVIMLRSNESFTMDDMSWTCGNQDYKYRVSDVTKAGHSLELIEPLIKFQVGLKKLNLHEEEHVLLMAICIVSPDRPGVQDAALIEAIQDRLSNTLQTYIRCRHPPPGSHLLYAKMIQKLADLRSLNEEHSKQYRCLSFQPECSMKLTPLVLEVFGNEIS

| Structure (SMILES) | activation [1] [%] | outcome [2] | Potency [3] | Potency [4] | Potency [5] | activation [6] | activation [7] [%] | Potency [8] | Potency [9] | Potency [10] |
| --- | --- | --- | --- | --- | --- | --- | --- | --- | --- | --- |
| FC(F)(F)c1ccc(Cl)c(Cl)c1 | 6.47 | inactive | inactive | inactive | inactive | -5.24% | -0.0768 | – | – | – |
| Nc1ccc(N)c2c1C(=O)c1c(N)ccc(N)c1C2=O | 5.62 | inactive | – | inactive | – | – | 7.06 | inactive | 27.3 µM (active) | – |
| CCOC(=O)COc1cc(-n2ncc(C(F)(F)F)c(C)c2=O)c(F)cc1Cl | -1.68 | – | inactive | inactive | – | 2.36% | – | – | – | inactive |
| CC1(C)C(=O)NC(=O)N1CO | – | – | inactive | inactive | inactive | -0.511% | – | – | – | inactive |
| CO/N=C1\C[C@]2(C[C@@H]3C[C@@H](C/C=C(\C)C[C@@H](C)/C=C/C=C4\CO[C@@H]5[C@H](O)C(C)=C[C@@H](C(=O)O3)[C@]45O)O2)O[C@H](/C(C)=C/C(C)C)[C@H]1C | – | – | – | – | 17.8 µM (active) | – | – | – | – | 7.94 µM [inhibitor] (active) |
| Cl[Si](Cl)(Cl)c1ccccc1 | 7.73 | inactive | inactive | inactive | inactive | – | -0.0547 | inactive | inactive | – |
| CCCCCCCC[Si](Cl)(Cl)Cl | 3.85 | inactive | inactive | inactive | inactive | 0.514% | -3.66 | inactive | – | – |
| CN=C(N)NCC1CCOC1 (stereo not given) | 2.67 | – | – | – | inactive | 20.9% and -3.95% | – | inactive | 21.7 µM (active) | – |
| C[Si](Cl)(Cl)c1ccccc1 | 5.21 | inactive | inactive | – | inactive | -1.52% | 0.494 | inactive | – | – |
| COC(=O)c1ccccc1S(=O)(=O)NC(=O)Nc1nc(OC(F)F)cc(OC(F)F)n1 | -5.06 | inactive | – | inactive | inactive | -4.45% | -2.94 | inactive | inactive | – |
| COc1ccccc1NC(=O)CC(C)=O | – | – | inactive | – | inactive | -7.86% | -0.04 | – | inactive | inactive |
| Cc1ccc(N=Nc2c(O)ccc3ccccc23)c(C)c1 | -2.14 | inactive | inactive | – | inactive | – | 6 | inactive | 7.7 µM (active) | – |
| CCCCCCCC/C=C\CCCCCCCCCCCCC | 5.8 | inactive | inactive | – | inactive | -1.77% | -1.6 | inactive | inactive | – |
| O=C1CCCC/C=C/CCCCCCCCCO1 | 0.71 | inactive | inactive | inactive | – | 0.177% | – | inactive | inactive | – |
| CC(C)=CCC[C@@H](C)[C@H]1CC[C@@]2(C)C3=C(CC[C@]12C)[C@@]1(C)CC[C@H](O)C(C)(C)[C@@H]1CC3 | 6.85 | – | inactive | – | inactive | 2.67% | 1.26 | inactive | inactive | – |
| CN(C)c1nc(=O)n(C2CCC(O)CC2)c(=O)n1C (stereo not given) | 6.02 | inactive | – | inactive | – | – | – | inactive | inactive | – |
| O=S(=O)(O)c1cc(S(=O)(=O)O)c2c(N=Nc3ccccc3)c(O)ccc2c1 | – | – | inactive | – | inactive | -0.0659% | – | inactive | inactive | inactive |
| CC(C)(C)c1ccc(O)c(C(C)(C)C)c1 | – | – | – | inactive | – | 1.63% | -1.75 | inactive | – | inactive |
| CCCCCCCCCCCCCC(=O)OC | 9.07 | inactive | – | inactive | inactive | – | – | – | – | – |
| CCC/C(=N\OCC)C1=C(O)CC(O)(CC(C)S(=O)(=O)CC)CC1=O (stereo not given) | -4 | inactive | – | inactive | inactive | -2.69% | – | inactive | 54.5 µM (active) | – |
| O=C(O)c1cccc(C(=O)O)c1 | – | – | inactive | inactive | – | – | – | – | inactive | inactive |
| CSc1ccc(Cl)cc1 | -7.93 | inactive | – | inactive | inactive | – | – | inactive | inactive | – |
| CCCCCCCCC(=O)O | – | – | inactive | – | – | 4.29% | – | – | – | inactive |
| CC1(C)CC(NCCCCCCNC2CC(C)(C)NC(C)(C)C2)CC(C)(C)N1 | 6.67 | inactive | – | inactive | – | -1.03% | -3.22 | inactive | – | – |
| CC1COCc2cc3c(cc21)C(C)(C)C(C)C3(C)C (stereo not given) | 12.8 | inactive | inactive | – | inactive | -1.06% | 1.51 | inactive | inactive | – |
